# Measured values reported in article PMC7862700, “An all-to-all approach to the identification of sequence-specific readers for epigenetic DNA modifications on cytosine”.
# Experiments:
# Experiment in all cases: DAPPL (digital affinity profiling via proximity ligation, sequencing); 10 mM Tris-HCl pH 7.5, 50 mM NaCl, 1 mM DTT, 4% glycerol, room temperature, 30 min; GST-TFs on glutathione beads, 16-mer random dsDNA library, 0.1% formaldehyde crosslink after washing; high values mean tight binding
# Details in all cases: protein: recombinant; tags: N-terminal GST; dsDNA, one strand shown
# [1] = target: T1, FLI1 (Homo sapiens, UniProt Q01543 1-452)
# T1 sequence: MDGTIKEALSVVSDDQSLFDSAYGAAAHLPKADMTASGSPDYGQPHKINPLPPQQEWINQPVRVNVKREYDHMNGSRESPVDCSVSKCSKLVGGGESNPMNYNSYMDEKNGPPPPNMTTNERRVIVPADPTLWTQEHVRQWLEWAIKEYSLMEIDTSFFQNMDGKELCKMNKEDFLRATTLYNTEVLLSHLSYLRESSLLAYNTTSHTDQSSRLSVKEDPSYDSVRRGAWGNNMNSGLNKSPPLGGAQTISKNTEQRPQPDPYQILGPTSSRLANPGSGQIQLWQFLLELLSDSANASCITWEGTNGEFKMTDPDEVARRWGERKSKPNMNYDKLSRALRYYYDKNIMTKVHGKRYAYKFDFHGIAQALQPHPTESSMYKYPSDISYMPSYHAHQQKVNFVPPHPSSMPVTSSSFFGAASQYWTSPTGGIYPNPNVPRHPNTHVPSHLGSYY
# Outline: (§1)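 Binding signal is each hexamer's read frequency for a factor divided by its frequency in the tag-only sample. The factors were GST-fused human transcription factors from yeast, captured on glutathione beads, DNA-barcoded and pooled with that sample. Pools were incubated with 200 nmole of a random double-stranded 16-mer DNA library in Tris/NaCl/DTT/glycerol buffer at room temperature for 30 min, then washed, crosslinked with 0.1% formaldehyde, proximity-ligated with BsaI/T4 ligase (1 h, 37 °C), PCR-amplified and sequenced on an Illumina NextSeq500.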
# [2] = target: T2, ELK1 (Homo sapiens, UniProt P19419 1-428)
# T2 sequence: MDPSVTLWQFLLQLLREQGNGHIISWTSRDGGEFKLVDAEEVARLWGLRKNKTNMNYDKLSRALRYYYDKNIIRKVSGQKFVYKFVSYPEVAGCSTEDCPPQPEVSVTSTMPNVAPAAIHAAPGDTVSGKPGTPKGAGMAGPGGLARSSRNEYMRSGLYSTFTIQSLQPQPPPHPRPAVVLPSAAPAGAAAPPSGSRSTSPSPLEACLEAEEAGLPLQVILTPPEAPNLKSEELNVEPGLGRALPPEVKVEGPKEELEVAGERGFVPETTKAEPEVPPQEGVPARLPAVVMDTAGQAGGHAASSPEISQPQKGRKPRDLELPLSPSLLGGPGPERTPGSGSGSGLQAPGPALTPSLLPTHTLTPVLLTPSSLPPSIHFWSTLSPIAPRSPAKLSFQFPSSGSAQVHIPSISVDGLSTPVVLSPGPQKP
# Outline: as §1
# [3] = target: T3, GABPA (Homo sapiens, UniProt Q06546 1-454)
# T3 sequence: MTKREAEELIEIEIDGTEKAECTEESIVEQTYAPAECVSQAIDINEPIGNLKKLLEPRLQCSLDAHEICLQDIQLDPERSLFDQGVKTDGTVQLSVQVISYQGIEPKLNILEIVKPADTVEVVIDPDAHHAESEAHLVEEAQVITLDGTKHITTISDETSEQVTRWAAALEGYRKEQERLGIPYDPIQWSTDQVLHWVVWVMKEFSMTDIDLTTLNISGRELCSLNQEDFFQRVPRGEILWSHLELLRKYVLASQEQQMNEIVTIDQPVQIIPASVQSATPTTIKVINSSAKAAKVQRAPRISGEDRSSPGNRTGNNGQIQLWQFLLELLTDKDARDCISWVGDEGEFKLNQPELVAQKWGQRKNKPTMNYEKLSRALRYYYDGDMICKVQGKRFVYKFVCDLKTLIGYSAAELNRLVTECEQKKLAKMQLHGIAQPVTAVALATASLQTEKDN
# Outline: as §1
# [4] = target: T4, ERG (Homo sapiens, UniProt P11308 1-479)
# T4 sequence: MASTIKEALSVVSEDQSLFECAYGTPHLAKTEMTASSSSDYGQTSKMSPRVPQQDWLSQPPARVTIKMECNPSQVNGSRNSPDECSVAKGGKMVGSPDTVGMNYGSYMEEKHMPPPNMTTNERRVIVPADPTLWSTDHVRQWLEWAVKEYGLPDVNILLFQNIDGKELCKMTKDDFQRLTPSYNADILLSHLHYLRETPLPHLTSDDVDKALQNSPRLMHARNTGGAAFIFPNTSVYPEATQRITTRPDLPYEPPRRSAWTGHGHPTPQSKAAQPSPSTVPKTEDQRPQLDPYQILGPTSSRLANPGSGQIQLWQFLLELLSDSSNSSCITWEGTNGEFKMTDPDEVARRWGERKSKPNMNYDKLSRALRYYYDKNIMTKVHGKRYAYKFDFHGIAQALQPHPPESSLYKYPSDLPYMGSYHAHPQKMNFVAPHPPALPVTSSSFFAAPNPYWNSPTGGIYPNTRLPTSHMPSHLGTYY
# Outline: as §1
# [5] = target: ELF1 (Homo sapiens, UniProt P32519 1-619)
# Outline: as §1
# [6] = target: T5, EHF (Homo sapiens, UniProt Q9NZC4 1-300)
# T5 sequence: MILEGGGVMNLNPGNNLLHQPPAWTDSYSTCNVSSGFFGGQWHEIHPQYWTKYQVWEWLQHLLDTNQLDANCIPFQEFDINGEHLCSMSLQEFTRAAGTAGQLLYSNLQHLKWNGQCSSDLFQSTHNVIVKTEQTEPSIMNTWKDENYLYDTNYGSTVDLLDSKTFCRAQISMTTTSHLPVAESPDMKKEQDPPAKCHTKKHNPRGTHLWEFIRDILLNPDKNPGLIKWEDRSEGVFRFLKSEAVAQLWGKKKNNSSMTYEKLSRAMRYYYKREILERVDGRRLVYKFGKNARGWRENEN
# Outline: as §1
# [7] = target: SPI1 (Homo sapiens, UniProt P17947 1-270)
# Outline: as §1
# [8] = target: SPIB (Homo sapiens, UniProt Q01892 1-262)
# Outline: as §1
# [9] = target: T6, ELK3 (Homo sapiens, UniProt P41970 1-407)
# T6 sequence: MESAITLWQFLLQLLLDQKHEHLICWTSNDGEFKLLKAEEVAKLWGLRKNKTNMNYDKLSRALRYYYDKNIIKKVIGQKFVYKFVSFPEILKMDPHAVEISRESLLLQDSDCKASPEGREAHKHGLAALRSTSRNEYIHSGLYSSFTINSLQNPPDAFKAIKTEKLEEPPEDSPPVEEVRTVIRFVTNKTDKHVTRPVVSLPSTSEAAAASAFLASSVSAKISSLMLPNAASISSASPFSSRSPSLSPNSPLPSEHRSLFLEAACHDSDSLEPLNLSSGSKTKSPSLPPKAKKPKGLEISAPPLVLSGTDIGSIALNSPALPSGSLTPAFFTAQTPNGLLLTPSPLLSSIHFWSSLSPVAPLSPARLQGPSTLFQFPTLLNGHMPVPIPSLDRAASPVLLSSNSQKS
# Outline: as §1
# Chain of ELF1 (P32519 whole entry): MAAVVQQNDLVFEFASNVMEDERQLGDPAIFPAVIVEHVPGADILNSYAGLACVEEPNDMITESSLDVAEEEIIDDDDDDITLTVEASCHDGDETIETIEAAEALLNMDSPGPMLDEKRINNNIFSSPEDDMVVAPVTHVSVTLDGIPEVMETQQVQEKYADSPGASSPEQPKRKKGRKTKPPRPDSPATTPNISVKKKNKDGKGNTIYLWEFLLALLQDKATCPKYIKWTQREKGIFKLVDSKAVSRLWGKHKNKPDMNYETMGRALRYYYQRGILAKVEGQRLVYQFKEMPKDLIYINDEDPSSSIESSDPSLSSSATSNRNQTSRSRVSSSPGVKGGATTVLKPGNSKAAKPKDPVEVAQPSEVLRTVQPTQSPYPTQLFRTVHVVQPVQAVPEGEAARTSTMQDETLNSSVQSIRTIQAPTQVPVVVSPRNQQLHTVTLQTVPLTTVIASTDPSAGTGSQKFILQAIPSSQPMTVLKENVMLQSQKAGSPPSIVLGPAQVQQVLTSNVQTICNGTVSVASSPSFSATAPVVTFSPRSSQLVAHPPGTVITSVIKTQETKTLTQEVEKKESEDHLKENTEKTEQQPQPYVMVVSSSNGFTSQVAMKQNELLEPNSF
# Chain of SPIB (Q01892 whole entry): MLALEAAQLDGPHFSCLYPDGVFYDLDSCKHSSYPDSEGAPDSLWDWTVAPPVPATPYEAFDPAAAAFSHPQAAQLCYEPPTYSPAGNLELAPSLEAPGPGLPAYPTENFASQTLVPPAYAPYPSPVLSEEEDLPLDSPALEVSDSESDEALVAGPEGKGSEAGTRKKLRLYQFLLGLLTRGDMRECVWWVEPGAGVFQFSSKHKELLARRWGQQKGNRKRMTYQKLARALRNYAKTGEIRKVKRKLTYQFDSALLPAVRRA
sequence,measurement,setting,value
TACACA,binding signal,[1],"1.21 fold enrichment (6-mer frequency, TF over GST control)"
same,binding signal,[2],"1.14 fold enrichment (6-mer frequency, TF over GST control)"
same,binding signal,[3],"1.15 fold enrichment (6-mer frequency, TF over GST control)"
same,binding signal,[4],"1.26 fold enrichment (6-mer frequency, TF over GST control)"
same,binding signal,[5],"1.21 fold enrichment (6-mer frequency, TF over GST control)"
same,binding signal,[6],"1.25 fold enrichment (6-mer frequency, TF over GST control)"
same,binding signal,[7],"1.11 fold enrichment (6-mer frequency, TF over GST control)"
same,binding signal,[8],"1.23 fold enrichment (6-mer frequency, TF over GST control)"
same,binding signal,[9],"1.18 fold enrichment (6-mer frequency, TF over GST control)"
